# Most compounds without a hit are left out; they make up all but 11% or so of the library.
# IMPase Li cell = IMPase inhibition in cells with lithium potentiation; CHO-M1 cells, IP1 TR-FRET (IP-One), carbachol + lithium; Potency, µM (series often up to 59.4 µM), inactives show top-dose activity, negative = IMPase inhibition, usual class: inhibitors; actives 0.35% (n = 210,000); AID 1457;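 also: IP1 builds up when IMPase is blocked and the TR-FRET signal falls; potency is read from the fitted curve at half-maximal effect; plate controls were basal vehicle for no effect and high inhibitor control for full effect; nearly all actives have a fitted effect of over 50% in size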
#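 Steps: plate 2000 CHO-M1 cells per well and culture 16–30 h; add compound and lithium; incubate 30 min, 37C; add d2-IP1 tracer and Eu cryptate anti-IP1 antibody in lysis buffer; read after 10 min at room temperature.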
# IMPase inh = cell-permeable inhibitors of inositol monophosphatase (IMPase). CHO-M1 cells, IP1 accumulation, HTRF TR-FRET ratio. 120,000 tested, under 10 active. inhibition (IP1 accumulation), % at 46.1 µM. P97697; active = well fitted curve in the direction sought with a large enough effect in the signal ratio, not every such curve was filed as active; inconclusive = small, poorly fitted or top-dose-only effect, or a change in a side signal; inactive = no such curve, though single readings can be large or run the other way; the % refers to the signal ratio;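 also: cells stimulated with carbachol in lithium chloride buffer; plate controls were DMSO basal wells for no effect and reference inhibitor wells for full effect; higher means more IMPase inhibition seen as more IP1 and lower FRET ratio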
#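 Cellular IMPase inhibition is scored as a rise in cytosolic IP1, detected by competitive TR-FRET between d2-labelled IP1 and a europium anti-IP1 antibody. M1-expressing CHO cells were stimulated with carbachol for 30 min at 37C, with lithium (50 mM LiCl) present in the buffer.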
# PNC inhibitor = inhibitors of perinucleolar compartment assembly. activity change (PNC), negative = inhibition, % at 10 µM. actives 3.1% (n = 140,000). PC3M PTB-GFP, PNC prevalence imaging, 16 h; active compounds read low;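 active = readout at or below -70, meaning at least 70% loss of cells showing the perinucleolar compartment, a nuclear body marking cancer cells; inconclusive = readout between -30 and a set limit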;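 also: plate controls were DMSO wells for no effect and camptothecin positive control wells for full effect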
#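 Read-out is percentage of cells bearing a perinucleolar compartment, from automated 20x imaging of fixed, Hoechst-stained PC3M PTB-GFP cells. Cells were seeded 4 h, then exposed 16 h to compound (23 nl of library stock) in duplicate plates.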
# HPGD inh = HPGD (human) dehydrogenase inhibition | P15428 | purified HPGD, NADH fluorescence kinetic, PGE2 substrate | Potency, µM, for the others: at the highest dose activity change, negative = inhibition, hits mostly inhibitors | actives 4.3% (n = 150,000) | AID 894; active = well fitted inhibition curve with a large enough effect, not every such curve was filed as active; inconclusive = small, poorly fitted or top-dose-only effect, or another doubt; inactive = no such curve, though single readings can be large or run the other way; also: potency is read from the fitted curve at half-maximal effect
#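 20 nM HPGD preincubated 15 min at room temperature with compound in 50 mM Tris-HCl pH 8, 0.01% Tween 20. Started with 1 mM NAD+ and 30 uM prostaglandin E2; NADH fluorescence (360/450 nm) read 5 times over 30-s intervals, last minus first.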
# ALDH1A1 inh = blocks purified human ALDH1A1 activity | P00352 | Purified ALDH1A1, NADH fluorescence, propionaldehyde substrate | Potency, µM (highest dose often 75.3 µM), inactives show top-dose activity, negative = inhibition, actives largely listed as inhibitors | actives 7.3% (n = 220,000); active = well fitted inhibition curve with a large enough effect, not every such curve was filed as active; inconclusive = small, poorly fitted or top-dose-only effect, or another doubt; inactive = no such curve, though single readings can be large or run the other way;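 also: potency is read from the fitted curve at half-maximal effect; plate controls were no enzyme wells and a reference inhibitor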
# Target sequence (P00352 whole entry, looked up): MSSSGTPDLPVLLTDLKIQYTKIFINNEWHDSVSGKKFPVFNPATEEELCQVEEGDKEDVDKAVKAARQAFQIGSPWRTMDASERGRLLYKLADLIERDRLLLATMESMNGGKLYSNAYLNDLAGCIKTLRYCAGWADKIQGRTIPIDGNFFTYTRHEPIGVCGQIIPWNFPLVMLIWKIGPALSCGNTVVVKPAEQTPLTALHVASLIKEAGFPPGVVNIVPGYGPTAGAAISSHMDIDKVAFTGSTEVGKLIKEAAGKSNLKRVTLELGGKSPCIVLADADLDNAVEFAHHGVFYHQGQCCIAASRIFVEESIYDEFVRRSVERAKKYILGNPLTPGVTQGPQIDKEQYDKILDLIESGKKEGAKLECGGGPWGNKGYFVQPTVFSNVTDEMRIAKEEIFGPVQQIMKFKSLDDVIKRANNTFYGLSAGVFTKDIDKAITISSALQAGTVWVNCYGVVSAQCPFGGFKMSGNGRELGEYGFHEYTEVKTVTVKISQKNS
# ALOX12 inhib = 12-hLO (ALOX12) enzyme inhibition | purified 12-hLO, xylenol orange hydroperoxide absorbance | P18054 | Potency, µM (series often up to 57.1 µM), for inactives: top-dose activity change, negative = inhibition, actives largely listed as inhibitors | actives 0.12% (n = 150,000); also: potency is read from the fitted curve at half-maximal effect; nearly all actives have a fitted effect of over 55% in size
#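 Xylenol orange chromogenic assay: hydroperoxide from 12hLO oxidises Fe(II), giving red-shifted Fe(III)-XO absorbance. Conditions: 150 nM enzyme, 40 uM arachidonic acid, 25 mM Hepes pH 7.0, 0.01% Triton X-100, 30 min, room temperature.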
# An asterisk follows results filed as active; ? = inconclusive; / = no result shown; ! = not confirmed by another sample; [ ] = dose if it differs, or a comment. Unless noted, calls follow the shape of the dose curve; as a rule, active = well fitted curve in the direction sought with a large enough effect; inconclusive = small, poorly fitted or top-dose-only effect, or another doubt; inactive = no such curve, though single readings can be large; an effect the other way counts as inactive or inconclusive. Unless noted, % is scaled to controls: 0 for no effect and ±100 for the full control effect.
SMILES,IMPase Li cell,IMPase inh,PNC inhibitor,HPGD inh,ALDH1A1 inh,ALOX12 inhib
CCOC(=O)CN1C(=O)C(Sc2n[nH]c(-c3ccc(C)cc3)n2)CCc2ccccc21 (stereo not given),18.6%[38.3 µM],-0.8,69.7,-4.0%,3.1%,-9.5%
O=C(c1ccc(-c2nnc(Nc3ccccc3)c3ccccc23)cc1)N1C[C@H]2C[C@H](C1)c1cccc(=O)n1C2,16.1%[38.3 µM],6.3,21.9,31.6µM*,13.0%,-2.9%
COc1ccc(Oc2ncc3nc(-c4cn(C)c5ccccc45)c(=O)n(C)c3n2)cc1,-4.9%,/,/,/,4.0%,/
CN1/C(=C\C(=O)COC(=O)c2ccc(O)c(O)c2)C(C)(C)c2ccccc21,14.7%,/,/,/,?,/
CCOc1ccc(CNc2ccc(N3CCCC3)cc2)cc1,9.4%,25.8,14.3,-1.6%,7.94µM*,-28.7%
CCCCCCCCOC(=O)CCc1c(C)[nH]c(=S)[nH]c1=O,-1.5%[38.3 µM],4.7,20.1,-9.0%,2µM*,-3.9%
CCN(CC)c1ccc(NC2=C(Cl)C(=O)c3ccccc3C2=O)cc1,42.6%,/,?,7.94µM*,10µM*,-7.8%
CCOC(=O)c1c(-c2ccc(F)cc2)csc1NC(=O)C1CCCO1 (stereo not given),12.9%,/,/,/,11.2µM*,/
CCOC(Cn1c(SCc2cc(C(C)=O)ccc2OC)nc2ccccc2c1=O)OCC,/,-5.2,-8.6,/,?,0.6%
COc1ccc(/C=C/C(=O)OCC(=O)Nc2ccc(Cl)c(S(=O)(=O)N(C)C)c2)cc1OC,15.8%,/,-110.0*,?,?,-17.4%
Cc1cc(NS(=O)(=O)c2ccccc2)cc(Cl)c1O,2.1%[38.3 µM],4.2,10.3,-26.0%,7.08µM*,-10.1%
O=C(NNC(=S)NC(=O)c1sc2ccccc2c1Cl)c1ccc(Cl)cc1,-27.6%,-4.8,10.4,-24.0%,28.2µM*,0.4%
COc1ccccc1NC(=O)c1nnn(CC(=O)Nc2ccccc2)c1N,-15.3%,-11.8,?,?,?,-1.2%
O=C(COC(=O)c1ccc(S(=O)(=O)NCc2ccco2)cc1)Nc1ccccc1OC(F)F,15.7%,4.2,-101.4*,-18.9%,2.0%,-8.1%
O=C(Nc1ccc2oc(=O)ccc2c1)c1ccc(-c2ccc(Cl)cc2)o1,/,-9.2,8.1,/,8.91µM*,2.7%
COc1ccc(NC(=O)OC(C)C)cc1,-6.8%[38.3 µM],2.5,26.1,?,-0.8%,1.2%
O=S(=O)(NCCNC/C=C/c1ccc(Br)cc1)c1cccc2cnccc12,24.4%,/,/,-24.7%,22.4µM*!,/
c1cncc(-c2cncnc2-n2ccnc2)c1,2.3%,/,/,-1.3%,4.8%,-3.2%
COc1cc2cnncc2cc1OC,6.1%,8.7,?,-1.8%,?,2.2%
Cc1ccc2nc(-c3cc(NC(=O)/C=C/c4ccccc4)ccc3Cl)oc2c1,/,-16.1,/,/,/,/
CCCCc1nnc(NC(=O)C2CC(=O)N(c3ccc4c(c3)OCCO4)C2)s1 (stereo not given),-5.4%,6.6,10.0,-16.8%,-4.5%,-3.2%
COc1ccc(N(C(=O)COc2c(C)cccc2C)S(=O)(=O)c2ccc(Cl)cc2)cc1,/,1.4,/,/,/,/
COCCCNC(=O)CNC(=S)N(Cc1ccc(F)cc1)C1CCCCC1,-8.7%[38.3 µM],?,?,-4.1%,?,-2.6%
COCCn1c(SCC(=O)Nc2ccc(C)cc2C)nc2c(oc3ccccc32)c1=O,-6.0%,/,-107.0*,-16.6%,1.2%,-2.0%
Cc1onc(-c2ccccc2Cl)c1C(=O)Nc1sc2c(c1C#N)CCC2,8.5%,1.8,-3.6,?,?,-24.8%
Cn1cnnc1Sc1ccc(C(=O)NCCC(c2ccccc2)c2ccccc2)cc1[N+](=O)[O-],10.5%,/,-18.9,-19.6%,20µM*,-0.8%
Cc1ccccc1C1CC(=O)Nc2ccc3ccccc3c21 (stereo not given),/,12.2,/,/,/,/
COc1cccc(NC(=O)/C(C#N)=C/c2c(C)n(Cc3ccc(Cl)cc3)c3ccccc23)c1,/,-7.5,/,/,/,/
CCCCOc1cccc(NC(=O)c2cccc(C(=O)Nc3cccc(OCCCC)c3)c2)c1,/,-5.4,/,/,/,/
Cc1ccc(S(=O)(=O)N2c3ccccc3OCC2C(C)(C)C)cc1 (stereo not given),6.0%,0.8,-100.0*,-10.2%,10.1%,2.9%

# Screening results: PubChem, National Center for Advancing Translational Sciences (NCATS)
